# Hits are enriched below; roughly 19% of the tested compounds scored in any of these assays.
# TDP1 cell noCPT: qHTS for Inhibitors of human tyrosyl-DNA phosphodiesterase 1 (TDP1): qHTS in cells in absence of CPT | DT40 Tdp1-/- hTDP1 cells, no CPT, ATP luminescence, 48 h | Potency, µM (series often up to 46.2 µM), for inactives: at the top dose activity change, negative = growth inhibition, most hits filed as inhibitors | hit rate 15% among 420,000; further: nearly all actives have a fitted effect of over 55% in size
#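 Seeded 400 DT40-hTDP1 cells/well (vehicle DMSO, no 20 nM CPT); pinned compounds; ≥48 hr at 37 °C; CellTiter-Glo luminescence as viability measure.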
# Gal4-VP16 FLuc: VP16 counterscreen qHTS for inhibitors of ROR gamma transcriptional activity. Drosophila S2 Gal4-VP16 UAS-luciferase, luminescence, 20 h. Potency, µM (series often up to 53.6 µM), inactives show at the highest dose activity, negative = inhibition, most hits filed as inhibitors. hit rate 3.5% among 310,000. AID 2546, 2010;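 further: Gal4-VP16 expression switched on by copper sulfate through the metallothionein promoter; nearly all actives have a fitted effect of over 50% in size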
# DT40 TDP1 CPT: qHTS for Inhibitors of human tyrosyl-DNA phosphodiesterase 1 (TDP1): qHTS in cells in presence of CPT | chicken DT40 Tdp1-/-;hTDP1 cells + 20 nM CPT, ATP luminescence, 48 h | Potency, µM (top dose mostly 46.2 µM), inactives show at the top dose activity change, negative = growth inhibition, hits mostly inhibitors | hit rate 12% among 420,000; further: nearly all actives have a fitted effect of over 55% in size
#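 Cell growth measured by CellTiter-Glo luminescence after a minimum 48 h, 37 C compound exposure with 20 nM CPT in Tdp1-knockout DT40 cells stably expressing hTDP1, seeded 400/well; qHTS titration format.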
# TDP1 block: qHTS Assay for Inhibitors of Tyrosyl-DNA Phosphodiesterase (TDP1); Tyrosyl-DNA phosphodiesterase 1 (Homo sapiens), Q9NUW8; recombinant TDP1, AlphaScreen DNA substrate cleavage; Potency, µM (series often up to 130 µM), inactives show at the top dose activity change, negative = inhibition, usual class: inhibitors; hit rate 0.28% among 350,000; AID 485290, 2010; further: nearly all actives have a fitted effect of over 40% in size
# Target sequence (Q9NUW8 whole entry, looked up): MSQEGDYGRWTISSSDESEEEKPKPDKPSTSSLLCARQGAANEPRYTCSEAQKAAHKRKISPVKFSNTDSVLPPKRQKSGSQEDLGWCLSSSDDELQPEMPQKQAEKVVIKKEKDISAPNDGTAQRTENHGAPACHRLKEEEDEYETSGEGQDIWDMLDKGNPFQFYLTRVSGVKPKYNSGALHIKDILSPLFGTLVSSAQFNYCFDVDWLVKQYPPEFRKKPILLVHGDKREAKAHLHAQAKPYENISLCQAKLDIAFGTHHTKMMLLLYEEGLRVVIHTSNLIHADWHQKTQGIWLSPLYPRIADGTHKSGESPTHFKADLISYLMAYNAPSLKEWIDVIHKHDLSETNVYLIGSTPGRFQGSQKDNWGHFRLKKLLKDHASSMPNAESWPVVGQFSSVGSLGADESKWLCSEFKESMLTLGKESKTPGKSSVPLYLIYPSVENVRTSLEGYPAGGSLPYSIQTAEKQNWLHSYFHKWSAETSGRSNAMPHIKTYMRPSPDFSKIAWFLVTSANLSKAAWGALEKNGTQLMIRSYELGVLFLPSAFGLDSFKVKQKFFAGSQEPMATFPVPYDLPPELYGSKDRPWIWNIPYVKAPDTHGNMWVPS
#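 Signal: AlphaScreen proximity between streptavidin donor and anti-FITC acceptor beads on intact substrate. Reaction: Tdp1 1 nM, substrate 15 nM final, 5 min RT after 15 min compound preincubation.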
# RORgamma inh: qHTS for inhibitors of ROR gamma transcriptional activity; Drosophila S2 Gal4-RORgamma UAS-luciferase reporter, 20 h; Potency, µM (titrated, usually from 53.6 µM), without a hit: top-dose activity change, negative = inhibition, most hits filed as inhibitors; Nuclear receptor ROR-gamma (Mus musculus), P51450; AID 2551, 2010; hit rate 5.4% among 310,000; further: nearly all actives have a fitted effect of over 60% in size
#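 Schneider cells (Drosophila), stable Gal4 DBD–ROR gamma + UAS-luc; 1 hr cmpd preincubation; Cu2+ induction 700 uM final; 20 hr ambient; luminescence.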
# The depositor's hits bear a star; ? = inconclusive; . = no result given; [ ] = another dose, or the depositor's remark. The call rests on the fitted dose curve; in most records, active means well fitted curve in the direction sought with a large enough effect; inconclusive means small, poorly fitted or top-dose-only effect, or another doubt; inactive means no such curve, though single readings can be large; an effect the other way counts as inactive or inconclusive. On the % scale 0 is the no-effect control and ±100 the full control effect; potency means the concentration at half of the fitted maximal effect.
SMILES,TDP1 cell noCPT,Gal4-VP16 FLuc,DT40 TDP1 CPT,TDP1 block,RORgamma inh
COc1ccc(Oc2ncnc3c2oc2ccc(Br)cc23)cc1,-12%,0%,-3%,1%,1%
CCOC(=O)N1CCN(CC(O)COc2ccccc2C(C)C)CC1 (stereo not given),?,-3%,?,6%,2%
Oc1ccc[n+](CC(O)c2ccccc2)c1 (stereo not given),2%,.,19%,1%,.
Cc1ccc(C(=O)NC(=S)NNC(=O)c2ccccc2)cc1,?,20µM*,?,2%,?
O=C(Nc1ccc(N2CCOCC2)c(C(=O)O)c1)c1ccc(Br)cc1,2%,.,4%,-4%,.
Fc1ccccc1CNc1nc(NCC2CC2)nc2ccsc12,16µM*,.,15µM*,.,.
CC(=O)N1N=C(c2cccs2)CC1c1cc2cc(C)ccc2nc1Cl (stereo not given),7%,0%,-2%,.,25%
CCN1C(=O)[C@H]2[C@@H](c3ccc(-c4ccc(C(C)=O)cc4)cc3)N[C@@](Cc3ccccc3)(C(=O)OC)[C@H]2C1=O,?,.,13µM*,2%,.
CCOC(=O)N1CCN(C(=O)c2ccccc2NC(C)=O)CC1,13%,-16%,20%,3%,-6%
CC(C)N1C(=O)N(c2ccc(Cl)cc2)C(C)(O)CC1(C)C (stereo not given),5%,18%,-3%,.,-12%
Cc1ccccc1CC(=O)Nc1cccnc1,2%,1%,-10%,4%,-19%
COc1ccc(CNC(=O)CCSCc2ccccc2C)cc1,6%,-9%,7%,1%,0%
CC1(C)CC(NC(=O)C(C)(C)Oc2ccc(Cl)cc2)CC(C)(C)N1,-13%,-2%,1%,.,4%
CC(=O)Oc1cc(O)c2c(=O)c(OC(C)=O)c(-c3ccc(OC(C)=O)c(OC(C)=O)c3)oc2c1,21µM*,.,?,.,.
O=C(c1ccc2c(c1)N(Cc1cccc(Cl)c1)C(=O)c1ccccc1S2=O)N1CCC(Cc2ccccc2)CC1 (stereo not given),4.6µM*,.,3.3µM*,6%,.
CCOP(=O)(OCC)C(NC(=O)Nc1ccccc1)c1ccccc1 (stereo not given),-8%,-6%,-10%,0%,11µM*
COCCN(C(=O)CC1OC(=O)c2ccccc21)c1c(N)n(Cc2ccccc2)c(=O)[nH]c1=O (stereo not given),-5%,.,15%,-1%,.
CCSc1nc2ccccc2n1C(=O)/C=C/c1ccc(OC)c(OC)c1,3.3µM*,?,4.1µM*,-3%,7.1µM*
CC(C)(C)OC(=O)N1CCC(c2c(C(=O)N3CCN(C(=O)c4ccco4)CC3)cnn2-c2ccccc2Cl)CC1,?,.,-27%,1%,.
COc1cccc(C(=O)NC(=S)Nc2ccccc2N2CCCCC2)c1,?,5µM*,?,7%,2.5µM*
Oc1cc2cc(-c3csc(-c4ccc(F)cc4)n3)ccc2[nH]1,2.8µM*,.,1.1µM*,.,.
NC(=O)Cn1cc(/C=N\NS(=O)(=O)c2ccc(Cl)cc2)c2ccccc21,2%,-3%,-14%,4%,-2%
N#CCC(=O)N/N=C/c1ccc(N2N=C(c3ccccc3)CC2c2ccccc2)cc1 (stereo not given),18µM*,2%,23µM*,-4%,-42%
CC1CC(C)CN(C(=O)c2nn(C)c3c2CSc2ccccc2-3)C1 (stereo not given),23µM*,4%,?,.,-17%
CCNc1ncc2nc(-c3cc(F)cc(F)c3)c(=O)n(C)c2n1,-1%,5%,-6%,.,24%
SMILES,TDP1 cell noCPT,Gal4-VP16 FLuc,DT40 TDP1 CPT,TDP1 block,RORgamma inh
Cc1cccc(C)c1NC(=O)CCCSc1nnc(-c2ccc(F)cc2)n1-c1ccccc1,?,2%,?,6%,?
O=S(=O)(Nc1ccncc1)c1ccc(Cl)c(Cl)c1,-8%,-15%,-8%,.,9%[1.91 µM]
Fc1ccc(/C=N/n2c(C3CCCCC3)n[nH]c2=S)cc1,0%,7.9µM*,0%,.,3.5µM*
COCCn1c(SCC(=O)NNC(=O)c2ccc(OC)c(OC)c2)nc2ccccc2c1=O,-6%,6%,7%,4%,0%
COc1ccc(/C=C/c2onc(C)c2S(=O)(=O)N2CCC(C(=O)N3CCC(C)CC3)CC2)cc1,16µM*,-8%,16µM*,1%,13%
COc1ccc(CC(=O)n2c(CC#N)nc3ccccc32)cc1OC,-18%,?,-13%,7%,11µM*
CN=c1sc2c(n1C)C(=O)c1ccccc1C2=O,5.8µM*,.,4.1µM*,.,.
CCOC(=O)Cc1csc(/N=C/c2c(O)n(-c3ccc(C)c(C)c3)c(=O)c3ccccc23)n1,?,-12%,21µM*,1%,?
COc1ccc(CC(=O)Nc2cccc(S(=O)(=O)N3CCCC3)c2)cc1OC,18µM*,.,15µM*,0%,.
CC(=O)c1cccc(-c2ccnc3c2CC(C(=O)Nc2ccc4c(c2)OCO4)O3)c1 (stereo not given),2.3µM*,.,4.1µM*,.,.
CCSc1nc2sc3c(c2c(=O)n1C1CCCCC1)CCN(C)C3,15µM*,4%,16µM*,6%,-4%
C=CCC(NC(=O)c1ccc(C#N)cc1)C(=O)NCCC (stereo not given),1%,.,-24%,0%,.
O=C(CCS(=O)(=O)c1ccc(Br)cc1)Nc1ccc(Cl)c(C(F)(F)F)c1,21µM*,.,?,-13%,.
O=C(CCCN1C(=O)S/C(=C\C=C\c2ccccc2)C1=O)Nc1ccc(C(=O)O)cc1,1%,-15%,-11%,35µM*,-21%
O=C(C[C@H]1C[C@H](C(=O)N2CCOCC2)[C@@]2(CCC3CCCC3)c3[nH]c4ccc(Cl)cc4c3CCN2C1=O)NCCN1CCOCC1,?,.,?,0%[56.1 µM],.

# High-throughput results: PubChem, National Center for Advancing Translational Sciences (NCATS)
